Reference: PubChem BioAssay AID624390 (National Center for Advancing Translational Sciences (NCATS), 2012)
The source made the active and inactive calls. Calls follow the shape of the dose curve; as a rule, active = well fitted curve in the direction sought with a large enough effect; inactive = no such curve, though single readings can be large or run the other way.

Target: Pyruvate kinase PKLR (Homo sapiens) (UniProt P30613)
Test: qHTS for Activators of Human Muscle Isoform Pyruvate Kinase: Extended Characterization against Liver Pyruvate Kinase Probe 2
Conditions: purified hPK-L, ATP production, Kinase-Glo luminescence; series mostly up to 57.7 µM
Protocol: Human pyruvate kinase liver (hPK-L) enzyme was supplied as a highly purified (>95% pure) preparation from Harvard Medical School and assayed for its ability to generate ATP from ADP using phosphoenolpyruvate (PEP) as a substrate. ATP generation was detected in a coupled reaction by luciferase-mediated luminescence, an ATP-dependent process. Pyruvate kinase substrates, PEP and ADP, were present in the assay at Km and approximately 10-fold below Km respectively. The enzyme was assayed at an intermediate level of activity to screen for both inhibitors and activators. NIH Chemical Genomics Center [NCGC] NIH Molecular Libraries Probe Centers Network [MLPCN] MLPCN Grant: MH085679 Assay Submitter (PI): Matthew G. Vander Heiden, Harvard Medical School
Three uL of substrate mix (at r.t.) in assay buffer (50 mM Imidazole pH7.2, 50 mM KCl, 7 mM MgCl2, 0.01% Tween 20, 0.05% BSA) was dispensed into white solid bottom 1,536 well microtiter plates so that the final concentrations of substrates in the assay were 0.1 mM ADP and 0.5 mM PEP. 23 nL of compound were delivered by a pin tool and 1 uL of enzyme mix (final concentration of 0.1 nM) in assay buffer (4 degree Celsius) was added. Plates were incubated at room temperature for 1 hour. Two uL of detection mix (Kinase-Glo, Promega; at 4 degree Celsius protected from light) was added and luminescence read by a ViewLux (Perkin Elmer) at 1 second exposure/plate. Data were normalized to the uninhibited (row 31). Additionally, a no enzyme and 5-fold enzyme control was dispensed in row 32, split equally between the two conditions.

Pyruvate kinase PKLR (Homo sapiens), sequence (P30613 whole entry, looked up, canonical isoform): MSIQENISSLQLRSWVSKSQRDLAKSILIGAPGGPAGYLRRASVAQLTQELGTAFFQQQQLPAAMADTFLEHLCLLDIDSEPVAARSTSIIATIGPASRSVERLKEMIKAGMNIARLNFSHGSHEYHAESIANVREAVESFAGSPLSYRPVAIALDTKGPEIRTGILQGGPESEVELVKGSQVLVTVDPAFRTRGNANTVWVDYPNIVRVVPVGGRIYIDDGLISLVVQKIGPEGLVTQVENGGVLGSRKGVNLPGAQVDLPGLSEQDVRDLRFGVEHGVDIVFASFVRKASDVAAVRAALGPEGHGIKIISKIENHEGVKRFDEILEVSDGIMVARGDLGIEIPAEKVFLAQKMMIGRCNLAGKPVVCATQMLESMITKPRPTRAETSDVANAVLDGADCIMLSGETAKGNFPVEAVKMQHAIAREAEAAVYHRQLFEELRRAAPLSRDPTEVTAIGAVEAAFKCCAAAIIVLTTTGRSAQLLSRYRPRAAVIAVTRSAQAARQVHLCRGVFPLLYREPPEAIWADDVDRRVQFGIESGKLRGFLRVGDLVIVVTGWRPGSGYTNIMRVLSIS

outcome, inactive:
Cc1ccc(NS(=O)(=O)c2ccc3c(c2)CCC(=O)N3)cc1C
Nc1cccc(S(=O)(=O)N2CCCN(S(=O)(=O)c3ccc4c(c3)OCCO4)CC2)c1
COc1cccc(Cn2ncc3c4sc(S(C)=O)cc4n(C)c3c2=O)c1 (centres undefined)
O=S(=O)(c1ccc2c(c1)OCCO2)N1CCN(S(=O)(=O)c2c(F)cccc2F)CC1
